# Test results: paper PMC7862700, “An all-to-all approach to the identification of sequence-specific readers for epigenetic DNA modifications on cytosine”
# Legend:
# Assay in all cases: DAPPL (digital affinity profiling via proximity ligation, sequencing); 10 mM Tris-HCl pH 7.5, 50 mM NaCl, 1 mM DTT, 4% glycerol, room temperature, 30 min; GST-TFs on glutathione beads, 16-mer random dsDNA library, 0.1% formaldehyde crosslink after washing; high values mean tight binding
# FLI1 = molecular target: T1, FLI1 (Homo sapiens, UniProt Q01543 1-452); settings: protein: recombinant; tags: N-terminal GST; dsDNA, one strand shown
# T1 sequence: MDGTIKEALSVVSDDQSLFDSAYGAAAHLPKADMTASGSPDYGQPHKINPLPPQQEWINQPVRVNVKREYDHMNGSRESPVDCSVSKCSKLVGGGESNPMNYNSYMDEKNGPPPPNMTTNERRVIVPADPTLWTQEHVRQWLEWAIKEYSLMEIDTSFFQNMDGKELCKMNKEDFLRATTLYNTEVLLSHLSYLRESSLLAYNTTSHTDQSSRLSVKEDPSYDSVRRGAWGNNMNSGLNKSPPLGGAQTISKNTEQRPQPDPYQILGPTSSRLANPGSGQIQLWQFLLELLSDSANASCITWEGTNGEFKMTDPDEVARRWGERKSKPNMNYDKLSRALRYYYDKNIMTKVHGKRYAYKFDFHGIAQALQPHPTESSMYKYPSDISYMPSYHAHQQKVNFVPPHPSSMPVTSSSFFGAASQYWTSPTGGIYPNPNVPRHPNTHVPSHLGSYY
# Summary of the method: (§1)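 Pools of DNA-barcoded human transcription factors, expressed in yeast as GST fusions on glutathione beads and combined with a tag-only sample, were incubated with 200 nmole of a 16-mer random double-stranded DNA library. Incubation took 30 min at room temperature in Tris/NaCl/DTT/glycerol buffer and was followed by washing, 0.1% formaldehyde crosslinking, proximity ligation (BsaI/T4 ligase, 1 h, 37 °C), PCR amplification and sequencing on an Illumina NextSeq500. Binding signal is the ratio of a hexamer's read frequency for a factor to its frequency for the tag-only sample.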
# ELK1 = molecular target: T2, ELK1 (Homo sapiens, UniProt P19419 1-428); settings: protein: recombinant; tags: N-terminal GST; dsDNA, one strand shown
# T2 sequence: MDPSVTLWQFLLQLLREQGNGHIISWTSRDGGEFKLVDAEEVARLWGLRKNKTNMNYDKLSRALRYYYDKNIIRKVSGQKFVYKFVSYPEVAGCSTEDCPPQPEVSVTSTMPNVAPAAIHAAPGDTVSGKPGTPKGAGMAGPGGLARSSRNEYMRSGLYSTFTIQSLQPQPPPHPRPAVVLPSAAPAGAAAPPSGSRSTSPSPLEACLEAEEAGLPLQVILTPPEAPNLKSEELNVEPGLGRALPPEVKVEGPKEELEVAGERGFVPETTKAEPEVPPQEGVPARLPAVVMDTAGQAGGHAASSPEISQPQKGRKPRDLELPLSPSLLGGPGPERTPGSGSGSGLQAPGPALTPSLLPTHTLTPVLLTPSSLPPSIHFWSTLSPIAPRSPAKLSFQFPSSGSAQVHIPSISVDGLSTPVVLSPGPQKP
# Summary of the method: as §1
# GABPA = molecular target: T3, GABPA (Homo sapiens, UniProt Q06546 1-454); settings: protein: recombinant; tags: N-terminal GST; dsDNA, one strand shown
# T3 sequence: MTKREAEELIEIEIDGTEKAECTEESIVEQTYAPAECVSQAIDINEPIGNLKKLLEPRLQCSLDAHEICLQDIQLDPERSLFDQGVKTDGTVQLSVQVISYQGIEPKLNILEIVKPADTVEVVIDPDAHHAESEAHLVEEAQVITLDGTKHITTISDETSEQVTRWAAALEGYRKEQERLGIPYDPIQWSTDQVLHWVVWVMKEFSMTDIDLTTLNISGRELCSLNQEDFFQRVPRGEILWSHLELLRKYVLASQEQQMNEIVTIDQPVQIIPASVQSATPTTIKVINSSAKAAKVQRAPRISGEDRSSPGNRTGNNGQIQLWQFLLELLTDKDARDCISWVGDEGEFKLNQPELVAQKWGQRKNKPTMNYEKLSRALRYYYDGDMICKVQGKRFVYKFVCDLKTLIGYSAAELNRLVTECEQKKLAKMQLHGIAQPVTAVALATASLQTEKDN
# Summary of the method: as §1
# ERG = molecular target: T4, ERG (Homo sapiens, UniProt P11308 1-479); settings: protein: recombinant; tags: N-terminal GST; dsDNA, one strand shown
# T4 sequence: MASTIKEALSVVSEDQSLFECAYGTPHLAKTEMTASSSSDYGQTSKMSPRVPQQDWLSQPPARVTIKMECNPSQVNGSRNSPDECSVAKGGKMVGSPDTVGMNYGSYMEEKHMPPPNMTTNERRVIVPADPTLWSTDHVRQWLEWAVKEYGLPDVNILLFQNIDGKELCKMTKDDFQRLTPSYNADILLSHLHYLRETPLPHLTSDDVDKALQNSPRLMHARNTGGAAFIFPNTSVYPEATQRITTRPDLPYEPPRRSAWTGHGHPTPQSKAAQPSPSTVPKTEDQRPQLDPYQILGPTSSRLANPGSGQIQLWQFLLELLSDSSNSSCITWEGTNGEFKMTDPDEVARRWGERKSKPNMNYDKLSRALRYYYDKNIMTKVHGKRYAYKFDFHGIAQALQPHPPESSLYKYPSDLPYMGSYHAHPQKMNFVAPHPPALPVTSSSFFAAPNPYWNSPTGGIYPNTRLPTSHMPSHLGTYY
# Summary of the method: as §1
# ELF1 = ELF1 (Homo sapiens, UniProt P32519 1-619); settings: protein: recombinant; tags: N-terminal GST; dsDNA, one strand shown
# Chain of ELF1 (P32519 whole entry): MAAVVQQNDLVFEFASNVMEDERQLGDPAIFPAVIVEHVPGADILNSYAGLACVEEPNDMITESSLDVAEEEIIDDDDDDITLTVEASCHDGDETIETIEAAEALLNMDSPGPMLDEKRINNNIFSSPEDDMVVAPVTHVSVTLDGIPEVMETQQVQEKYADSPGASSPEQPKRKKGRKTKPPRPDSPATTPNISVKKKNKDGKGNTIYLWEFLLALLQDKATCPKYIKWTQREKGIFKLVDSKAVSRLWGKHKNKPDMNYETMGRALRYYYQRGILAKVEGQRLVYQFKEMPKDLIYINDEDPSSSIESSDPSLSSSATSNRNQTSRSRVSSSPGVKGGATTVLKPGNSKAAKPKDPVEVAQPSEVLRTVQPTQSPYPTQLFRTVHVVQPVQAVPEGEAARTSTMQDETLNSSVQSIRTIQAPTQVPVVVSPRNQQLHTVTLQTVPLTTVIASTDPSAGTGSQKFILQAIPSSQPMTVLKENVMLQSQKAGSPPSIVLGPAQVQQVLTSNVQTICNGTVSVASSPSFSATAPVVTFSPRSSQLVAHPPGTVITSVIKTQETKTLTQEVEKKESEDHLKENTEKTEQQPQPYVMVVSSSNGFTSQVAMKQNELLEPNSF
# Summary of the method: as §1
# EHF = molecular target: T5, EHF (Homo sapiens, UniProt Q9NZC4 1-300); settings: protein: recombinant; tags: N-terminal GST; dsDNA, one strand shown
# T5 sequence: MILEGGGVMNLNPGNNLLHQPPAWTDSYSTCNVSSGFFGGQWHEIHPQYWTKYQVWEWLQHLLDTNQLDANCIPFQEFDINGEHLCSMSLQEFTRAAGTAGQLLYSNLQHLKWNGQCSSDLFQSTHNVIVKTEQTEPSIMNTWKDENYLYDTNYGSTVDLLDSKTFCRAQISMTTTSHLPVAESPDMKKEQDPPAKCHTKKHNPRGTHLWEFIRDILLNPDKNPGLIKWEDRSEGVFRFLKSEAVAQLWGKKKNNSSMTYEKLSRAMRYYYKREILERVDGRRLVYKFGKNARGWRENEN
# Summary of the method: as §1
# SPI1 = SPI1 (Homo sapiens, UniProt P17947 1-270); settings: protein: recombinant; tags: N-terminal GST; dsDNA, one strand shown
# Summary of the method: as §1
# SPIB = SPIB (Homo sapiens, UniProt Q01892 1-262); settings: protein: recombinant; tags: N-terminal GST; dsDNA, one strand shown
# Chain of SPIB (Q01892 whole entry): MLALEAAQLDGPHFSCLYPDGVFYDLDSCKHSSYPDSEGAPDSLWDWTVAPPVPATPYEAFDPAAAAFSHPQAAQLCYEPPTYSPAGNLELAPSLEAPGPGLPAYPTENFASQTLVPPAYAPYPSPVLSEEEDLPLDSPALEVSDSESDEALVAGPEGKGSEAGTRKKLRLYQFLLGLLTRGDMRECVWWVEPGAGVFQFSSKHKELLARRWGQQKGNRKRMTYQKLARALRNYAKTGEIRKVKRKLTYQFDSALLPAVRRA
# Summary of the method: as §1
# ELK3 = molecular target: T6, ELK3 (Homo sapiens, UniProt P41970 1-407); settings: protein: recombinant; tags: N-terminal GST; dsDNA, one strand shown
# T6 sequence: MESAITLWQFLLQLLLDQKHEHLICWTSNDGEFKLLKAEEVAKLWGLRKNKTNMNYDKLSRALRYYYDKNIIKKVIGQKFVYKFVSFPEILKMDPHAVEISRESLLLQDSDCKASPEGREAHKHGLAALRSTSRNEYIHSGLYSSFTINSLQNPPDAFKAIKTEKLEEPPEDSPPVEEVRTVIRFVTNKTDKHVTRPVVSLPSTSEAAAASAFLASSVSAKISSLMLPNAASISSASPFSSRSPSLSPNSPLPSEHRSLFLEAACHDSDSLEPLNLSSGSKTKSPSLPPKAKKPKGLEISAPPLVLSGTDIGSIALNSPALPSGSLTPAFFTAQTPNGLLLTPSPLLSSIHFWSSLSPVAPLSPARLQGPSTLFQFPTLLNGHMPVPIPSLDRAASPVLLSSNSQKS
# Summary of the method: as §1
# FEV = molecular target: T7, FEV (Homo sapiens, UniProt Q99581 1-238); settings: protein: recombinant; tags: N-terminal GST; dsDNA, one strand shown
# T7 sequence: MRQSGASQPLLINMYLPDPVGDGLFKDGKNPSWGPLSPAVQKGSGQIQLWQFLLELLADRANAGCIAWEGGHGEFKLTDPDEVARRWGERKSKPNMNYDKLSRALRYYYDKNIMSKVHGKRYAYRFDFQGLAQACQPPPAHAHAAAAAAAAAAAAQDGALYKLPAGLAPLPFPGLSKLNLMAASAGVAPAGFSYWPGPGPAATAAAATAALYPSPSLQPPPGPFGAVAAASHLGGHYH
# Summary of the method: as §1
# ETV5 = ETV5 (Homo sapiens, UniProt P41161 1-510); settings: protein: recombinant; tags: N-terminal GST; dsDNA, one strand shown
# Chain of ETV5 (P41161 whole entry): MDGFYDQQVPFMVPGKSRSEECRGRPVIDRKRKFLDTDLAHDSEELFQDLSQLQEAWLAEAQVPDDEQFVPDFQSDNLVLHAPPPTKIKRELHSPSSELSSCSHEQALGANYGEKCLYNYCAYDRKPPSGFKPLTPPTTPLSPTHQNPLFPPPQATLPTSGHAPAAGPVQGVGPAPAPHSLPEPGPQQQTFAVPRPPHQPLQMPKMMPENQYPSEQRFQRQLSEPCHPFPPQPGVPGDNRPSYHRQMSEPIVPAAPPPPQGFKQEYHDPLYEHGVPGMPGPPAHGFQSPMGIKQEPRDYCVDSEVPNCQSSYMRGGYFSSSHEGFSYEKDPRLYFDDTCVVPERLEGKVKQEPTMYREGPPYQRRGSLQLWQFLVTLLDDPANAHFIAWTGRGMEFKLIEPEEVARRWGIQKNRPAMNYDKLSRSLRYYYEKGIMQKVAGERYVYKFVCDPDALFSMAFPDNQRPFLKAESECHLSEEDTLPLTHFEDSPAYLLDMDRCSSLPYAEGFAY
# Summary of the method: as §1
# HSF1 = HSF1 (Homo sapiens, UniProt Q00613 1-529); settings: protein: recombinant; tags: N-terminal GST; chain copies: 3; dsDNA, one strand shown
# Chain of HSF1 (Q00613 whole entry): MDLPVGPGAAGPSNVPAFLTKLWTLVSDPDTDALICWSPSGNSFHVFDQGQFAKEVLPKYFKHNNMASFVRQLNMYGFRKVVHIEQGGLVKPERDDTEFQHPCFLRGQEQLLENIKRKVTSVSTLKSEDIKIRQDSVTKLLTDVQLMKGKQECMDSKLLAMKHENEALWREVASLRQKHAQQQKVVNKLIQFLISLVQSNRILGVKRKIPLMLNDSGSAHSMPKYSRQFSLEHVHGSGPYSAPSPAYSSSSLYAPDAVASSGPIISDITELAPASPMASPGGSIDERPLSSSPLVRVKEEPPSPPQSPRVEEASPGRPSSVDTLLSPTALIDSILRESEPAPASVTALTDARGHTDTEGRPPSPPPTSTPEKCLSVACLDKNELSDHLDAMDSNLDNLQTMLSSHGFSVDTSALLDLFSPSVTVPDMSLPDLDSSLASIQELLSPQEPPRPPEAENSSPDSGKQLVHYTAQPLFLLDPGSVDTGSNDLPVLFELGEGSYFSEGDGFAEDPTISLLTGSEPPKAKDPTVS
# Summary of the method: as §1
# SPIC = molecular target: T8, SPIC (Homo sapiens, UniProt Q8N5J4 1-248); settings: protein: recombinant; tags: N-terminal GST; dsDNA, one strand shown
# T8 sequence: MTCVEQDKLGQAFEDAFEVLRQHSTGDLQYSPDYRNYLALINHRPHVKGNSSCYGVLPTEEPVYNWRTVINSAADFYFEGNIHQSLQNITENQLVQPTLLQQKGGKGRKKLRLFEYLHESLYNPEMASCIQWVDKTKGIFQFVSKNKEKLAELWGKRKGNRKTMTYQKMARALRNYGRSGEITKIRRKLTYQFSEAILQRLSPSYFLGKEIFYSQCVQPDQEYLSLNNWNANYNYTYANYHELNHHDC
# Summary of the method: as §1
# ELF4 = ELF4 (Homo sapiens, UniProt Q99607 1-663); settings: protein: recombinant; tags: N-terminal GST; dsDNA, one strand shown
# Chain of ELF4 (Q99607 whole entry): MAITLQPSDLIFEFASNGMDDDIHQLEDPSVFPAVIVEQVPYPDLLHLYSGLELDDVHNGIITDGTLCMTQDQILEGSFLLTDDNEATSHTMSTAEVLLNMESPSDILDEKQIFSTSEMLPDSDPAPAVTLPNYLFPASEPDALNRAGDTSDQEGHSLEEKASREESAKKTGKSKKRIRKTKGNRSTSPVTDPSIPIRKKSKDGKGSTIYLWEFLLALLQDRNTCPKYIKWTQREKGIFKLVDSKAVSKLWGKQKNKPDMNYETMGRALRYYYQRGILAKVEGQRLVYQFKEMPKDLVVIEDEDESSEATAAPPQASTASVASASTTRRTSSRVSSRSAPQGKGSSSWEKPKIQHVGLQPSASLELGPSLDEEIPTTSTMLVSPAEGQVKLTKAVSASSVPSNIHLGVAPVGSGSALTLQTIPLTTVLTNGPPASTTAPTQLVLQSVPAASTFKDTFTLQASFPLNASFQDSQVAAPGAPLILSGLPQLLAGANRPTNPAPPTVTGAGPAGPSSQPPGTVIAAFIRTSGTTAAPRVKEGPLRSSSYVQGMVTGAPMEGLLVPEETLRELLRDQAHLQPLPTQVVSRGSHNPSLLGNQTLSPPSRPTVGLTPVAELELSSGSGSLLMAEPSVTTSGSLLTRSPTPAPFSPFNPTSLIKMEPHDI
# Summary of the method: as §1
# ELK4 = molecular target: T9, ELK4 (Homo sapiens, UniProt P28324-2 1-405); settings: protein: recombinant; tags: N-terminal GST; dsDNA, one strand shown
# T9 sequence: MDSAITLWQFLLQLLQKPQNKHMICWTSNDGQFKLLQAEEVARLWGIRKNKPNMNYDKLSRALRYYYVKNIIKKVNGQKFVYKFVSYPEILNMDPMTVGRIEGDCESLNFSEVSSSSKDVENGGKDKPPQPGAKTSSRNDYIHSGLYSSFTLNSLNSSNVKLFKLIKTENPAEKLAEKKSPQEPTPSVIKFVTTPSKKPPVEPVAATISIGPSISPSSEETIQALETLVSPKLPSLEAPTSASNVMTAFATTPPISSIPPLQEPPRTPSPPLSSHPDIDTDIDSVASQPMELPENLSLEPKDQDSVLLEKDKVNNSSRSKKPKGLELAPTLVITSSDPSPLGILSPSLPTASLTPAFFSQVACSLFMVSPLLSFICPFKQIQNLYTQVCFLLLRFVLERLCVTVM
# Summary of the method: as §1
# ETV2 = molecular target: T10, ETV2 (Homo sapiens, UniProt O00321 1-342); settings: protein: recombinant; tags: N-terminal GST; dsDNA, one strand shown
# T10 sequence: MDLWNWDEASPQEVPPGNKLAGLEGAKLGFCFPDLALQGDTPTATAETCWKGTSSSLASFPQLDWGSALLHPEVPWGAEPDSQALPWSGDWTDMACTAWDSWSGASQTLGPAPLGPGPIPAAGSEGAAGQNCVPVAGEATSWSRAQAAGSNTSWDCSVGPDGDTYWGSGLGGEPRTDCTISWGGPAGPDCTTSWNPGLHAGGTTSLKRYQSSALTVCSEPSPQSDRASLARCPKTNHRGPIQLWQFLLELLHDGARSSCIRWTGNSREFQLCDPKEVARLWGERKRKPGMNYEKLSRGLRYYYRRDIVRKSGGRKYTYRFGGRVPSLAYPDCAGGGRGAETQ
# Summary of the method: as §1
# ELF3 = molecular target: T11, ELF3 (Homo sapiens, UniProt P78545 1-371); settings: protein: recombinant; tags: N-terminal GST; dsDNA, one strand shown
# T11 sequence: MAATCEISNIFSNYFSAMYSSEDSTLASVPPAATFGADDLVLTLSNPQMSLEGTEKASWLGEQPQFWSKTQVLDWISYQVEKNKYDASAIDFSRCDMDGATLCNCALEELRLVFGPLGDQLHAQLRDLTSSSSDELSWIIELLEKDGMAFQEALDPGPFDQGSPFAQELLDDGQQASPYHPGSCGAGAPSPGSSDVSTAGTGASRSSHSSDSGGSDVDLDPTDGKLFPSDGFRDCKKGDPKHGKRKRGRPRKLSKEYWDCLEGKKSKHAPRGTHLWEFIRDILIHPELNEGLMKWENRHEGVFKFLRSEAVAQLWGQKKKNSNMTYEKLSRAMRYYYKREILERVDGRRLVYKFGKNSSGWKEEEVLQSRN
# Summary of the method: as §1
# CRX = CRX (Homo sapiens, UniProt O43186 1-299); settings: protein: recombinant; tags: N-terminal GST; dsDNA, one strand shown
# Chain of CRX (O43186 whole entry): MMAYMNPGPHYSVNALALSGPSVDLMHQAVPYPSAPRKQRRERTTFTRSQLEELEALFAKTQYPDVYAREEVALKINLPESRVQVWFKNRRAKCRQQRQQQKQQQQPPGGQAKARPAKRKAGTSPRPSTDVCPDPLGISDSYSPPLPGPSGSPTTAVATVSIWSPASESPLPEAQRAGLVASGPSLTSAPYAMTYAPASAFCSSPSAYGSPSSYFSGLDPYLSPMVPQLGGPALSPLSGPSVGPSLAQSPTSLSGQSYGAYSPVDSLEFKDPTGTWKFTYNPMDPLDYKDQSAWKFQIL
# Summary of the method: as §1
# ETV1 = ETV1 (Homo sapiens, UniProt P50549 1-477); settings: protein: recombinant; tags: N-terminal GST; dsDNA, one strand shown
# Chain of ETV1 (P50549 whole entry): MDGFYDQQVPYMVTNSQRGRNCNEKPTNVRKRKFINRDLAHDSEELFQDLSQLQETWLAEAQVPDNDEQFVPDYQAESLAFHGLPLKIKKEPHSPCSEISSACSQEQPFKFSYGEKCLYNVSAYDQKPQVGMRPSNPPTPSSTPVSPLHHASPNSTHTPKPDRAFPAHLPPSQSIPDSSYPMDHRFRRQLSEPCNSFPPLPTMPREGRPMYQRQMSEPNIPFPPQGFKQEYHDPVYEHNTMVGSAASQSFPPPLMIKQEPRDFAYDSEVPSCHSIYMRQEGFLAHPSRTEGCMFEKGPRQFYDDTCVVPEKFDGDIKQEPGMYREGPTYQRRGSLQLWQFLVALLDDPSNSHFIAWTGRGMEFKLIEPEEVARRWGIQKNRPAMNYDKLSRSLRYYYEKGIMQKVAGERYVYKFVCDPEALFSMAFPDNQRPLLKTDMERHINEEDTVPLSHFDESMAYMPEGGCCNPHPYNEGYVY
# Summary of the method: as §1
sequence,measurement,setting,value
TCCTTA,binding signal,FLI1,"1.6 fold enrichment (6-mer frequency, TF over GST control)"
same,binding signal,ELK1,"1.38 fold enrichment (6-mer frequency, TF over GST control)"
same,binding signal,GABPA,"1.57 fold enrichment (6-mer frequency, TF over GST control)"
same,binding signal,ERG,"1.55 fold enrichment (6-mer frequency, TF over GST control)"
same,binding signal,ELF1,"1.66 fold enrichment (6-mer frequency, TF over GST control)"
same,binding signal,EHF,"1.71 fold enrichment (6-mer frequency, TF over GST control)"
same,binding signal,SPI1,"1.78 fold enrichment (6-mer frequency, TF over GST control)"
same,binding signal,SPIB,"1.7 fold enrichment (6-mer frequency, TF over GST control)"
same,binding signal,ELK3,"1.4 fold enrichment (6-mer frequency, TF over GST control)"
same,binding signal,FEV,"1.48 fold enrichment (6-mer frequency, TF over GST control)"
same,binding signal,ETV5,"1.52 fold enrichment (6-mer frequency, TF over GST control)"
same,binding signal,HSF1,"1.54 fold enrichment (6-mer frequency, TF over GST control)"
same,binding signal,SPIC,"1.66 fold enrichment (6-mer frequency, TF over GST control)"
same,binding signal,ELF4,"1.56 fold enrichment (6-mer frequency, TF over GST control)"
same,binding signal,ELK4,"1.41 fold enrichment (6-mer frequency, TF over GST control)"
same,binding signal,ETV2,"1.59 fold enrichment (6-mer frequency, TF over GST control)"
same,binding signal,ELF3,"1.43 fold enrichment (6-mer frequency, TF over GST control)"
same,binding signal,CRX,"1.83 fold enrichment (6-mer frequency, TF over GST control)"
same,binding signal,ETV1,"1.56 fold enrichment (6-mer frequency, TF over GST control)"
